# Measured values from PubChem BioAssay AID720526 (National Center for Advancing Translational Sciences (NCATS), 2013).
# Results filed as inconclusive are left out. Unmarked numbers belong to inactive results. The call rests on the fitted dose curve; in most records, active means well fitted activation curve with a large enough effect; inconclusive means small, poorly fitted or top-dose-only effect; inactive means no such curve, though single readings can be large or run the other way.
# Experiment: qHTS Assay for NPC1 Promoter Activators: Hit Validation Using Renila Luciferase Read-Out for NPC1; further: % of control where 0% means no effect
# Conditions: Huh7 NPC1 promoter-luciferase reporter, luminescence, 24 h; series mostly up to 76.9 µM; activity change, positive = activation: at the top concentration
# Excerpt: Niemann Pick Type C (NPC) is a rare neurodegenerative lipidosis that is characterized by lipid storage in the endosomal/lysosomal system. Treatment modalities for this devastating disease are currently non-existent due to the severe obstacles associated with accessing the central nervous system with proteins or genes. The majority of mutations causing NPC disease are missense mutations that are distributed throughout the length of the NPC1 protein, with the most prevalent being the I1061T allele. Although NPC1 mutant proteins may be functional, they are typically trapped in the ER due to misfolding. […] We have developed and optimized a cell based renilla luciferase reporter assay in 1536 well format for the identification of up-regulators of the mutant Rab9 promoter. This assay presents data on the validation of hits from the primary screen, which used a firefly luciferase read-out. NIH Chemical Genomics Center [NCGC] NIH Molecular Libraries Probe Production centers Network [MLPCN] MLPCN Grant: MH089375 Assay Submitter (PI): Yiannis A. Ioannou
# Huh7 cells stably expressing NPC promoter-luciferase will be seeded at 1,500 cells/well in 5 uL in 1,536-well white opaque plates with 23 nL/well of compound in DMSO solution. The assay plates will be incubated at 37 deg C for 24 hours, after which 3 uL/well BriteLite plus luciferase detection reagent mixture (Perkin Elmer) will be added. Luminescence signal will be measured in a ViewLux plate reader (Perkin Elmer) after a 10 minute incubation at the room temperature.
row,SMILES,"activity change, positive = activation"
1,Cc1cccn2c(NCC3CCCO3)c(C(C)C)nc12 (stereo unspecified),7.06%
2,CCC(=NCc1cccnc1)c1c(O)n(-c2ccccc2)c(=O)[nH]c1=O,-9.97%
3,COc1cccc(CCNCc2ccc(SC)cc2)c1,-52.1%
4,COc1ccc(C(CC(=O)N2CCC3(CC2)OCCO3)NS(=O)(=O)c2ccc(F)cc2)cc1 (stereo unspecified),24.6%
5,O=C1c2ccccc2C(=O)N1Cc1nc2ccccc2c(=O)n1-c1cccnc1,-8.39%
6,CN1CCc2cc3c(c4c2C1Cc1ccccc1-4)OCO3 (stereo unspecified),-61.6%
